# Among all 420,000 compounds or so, about 64,000 (15%) were called active. Not shown: some 27% with an inconclusive outcome. Calls come from the whole dose curve; as a rule, active = well fitted inhibition curve with a large enough effect; inconclusive = small, poorly fitted or top-dose-only effect; inactive = flat fitted curve, though single readings scatter. Only a sample is shown. A call without a number means that no potency is given here.
# Experiment: qHTS for Inhibitors of human tyrosyl-DNA phosphodiesterase 1 (TDP1): qHTS in cells in absence of CPT; note: nearly all actives have a fitted effect of over 55% in size
# Settings: DT40 Tdp1-/- hTDP1 cells, no CPT, ATP luminescence, 48 h; activity change, negative = growth inhibition: at 46.2 µM (top of the series)
# How it was run: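 Compound effects on proliferation are scored in DT40 Tdp1-/-;hTDP1 cells in the absence of CPT. ATP levels (CellTiter-Glo luminescence) are recorded after a ≥48 hr, 37 °C incubation.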
# Potency is the fitted concentration of half-maximal effect.
row,SMILES,Potency
1,CCC1([N+](=O)[O-])COC(c2ccc(C)cc2)OC1 (configuration not stated),inactive
2,O=C(Nc1ccccc1)N[C@H]1C[C@H](C(=O)O)Nc2cc(Cl)cc(Cl)c21,inactive
3,CC(=O)C(CC(=O)N1CCCC1)C(=O)Nc1ccc(Cl)cc1 (configuration not stated),inactive
4,Cc1cc(C)cc(OCC(=O)NC(C)c2ccccc2)c1 (configuration not stated),inactive
5,Cc1ccccc1C(=O)N1CCC(C(=O)Nc2ccc(S(=O)(=O)N(C)C(C)C)cc2)CC1,20.6 µM (active)
6,COc1ccc2[nH]cc(CCN3C(=O)c4ccc(C(=O)O)cc4C3=O)c2c1,inactive
7,CCOc1ccc(C(=O)c2cn(Cc3ccccc3OC)c3ccc(F)cc3c2=O)cc1,20.6 µM (active)
8,O=C(CSCc1cccs1)N1CCCC1,inactive
9,CC(=O)NCCNC(=O)c1cc(-c2cccc3ccccc23)nc2ccccc12,inactive
10,OCCC1CN(Cc2ccc(Oc3ncccn3)cc2)CCN1CCc1ccccc1 (configuration not stated),inactive
11,CC(C)NC(=O)c1ccc(Sc2ccccc2)c([N+](=O)[O-])c1,inactive
12,CC(C)/C=N/NC(=O)c1cc(Br)ccc1O,inactive
13,C/C(CCc1ccccc1)=N\NC(=O)c1ccc(CN2CCOCC2)cc1,inactive
14,O=C1NC[C@H](CCCCN2C[C@H](Cc3ccc(O)cc3)N(CCc3ccccc3)C(=O)C2=O)N(CCc2ccccc2)C1=O,inactive
15,Cn1c(=O)c2c(SCC(=O)N3CCc4ccccc43)nc(-c3ccc(Cl)cc3)nc2n(C)c1=O,inactive
16,CC(C)Nc1nnc(SCC(=O)c2c[nH]c3ccccc23)s1,inactive
17,O=C(Nc1cccc(-c2nc3ccccc3[nH]2)c1)c1ccc(C(=O)Nc2cccc(-c3nc4ccccc4[nH]3)c2)cc1,18.4 µM (active)
18,CCCCc1c(O)nc2n(c1=O)CCS2,inactive
19,CC(C)(C)N1CC(c2nc3ccccc3n2Cc2ccc(F)cc2)CC1=O (configuration not stated),inactive

row,SMILES,Potency
1,Nc1cccc(CCc2nc3ccccc3[nH]2)c1,inactive
2,Cc1ccc(S(=O)(=O)NNC(=O)Nc2cccc3ccccc23)cc1,inactive
3,CSc1ccc(Cl)c(C(=O)OCC(=O)N2CC(C)OC(C)C2)c1 (configuration not stated),inactive
4,O=C1NC[C@H](CCCCN2C[C@H](Cc3ccccc3)N(Cc3ccccc3)C(=O)C2=O)N(CCc2ccc(O)cc2)C1=O,inactive
5,O=C(NCCC1=CCCCC1)c1ccc(Cl)c([N+](=O)[O-])c1,16.4 µM (active)
6,O=C(NCCCn1ccnc1)c1cc(Br)c(Br)s1,inactive
7,COc1ccc(N(Cc2ccccc2)S(=O)(=O)c2cccc(C(=O)O)c2)cc1,inactive
8,CC1CCCN(c2csc3ccc(F)cc3c2=O)C1 (configuration not stated),inactive
9,OC(CBr)C[n+]1cccc2cc(Br)ccc21 (configuration not stated),11.2 µM (active)
10,Cc1[nH]n(-c2ccccc2)c(=O)c1N=Nc1ccccc1C(=O)N1CCCCC1,inactive
11,CN1CC(=O)N=C1N,inactive
12,CC[C@]12c3[nH]c4ccc(OC)cc4c3CCN1C(=O)C(CC(=O)NCCN1CCOCC1)C[C@@H]2C(=O)N1CCN(C(=O)C2CC2)CC1 (some centres not stated),inactive
13,Cc1nc2c(OCc3ccc(Cl)cc3Cl)cccn2c1N(C)CC1CC1,16.4 µM (active)
14,O=C1c2cccnc2C(Nc2ccc(S(=O)(=O)N3CCCCCC3)cc2)N1Cc1ccccc1 (configuration not stated),inactive
15,Cc1ccc(S(=O)(=O)CCC(=O)OCc2ccccc2)cc1,inactive
16,CCN(CC)S(=O)(=O)c1ccc2c3c(cccc13)C(=O)S2,inactive
17,O=C(NC(=S)NC1CCCCC1)c1ccc(Cl)cc1,inactive
18,Cc1ccn2c(=O)nc(SCC(=O)NCc3ccc(F)cc3)nc2c1,inactive
